Vif-A3F inh: inhibitors of Vif-A3F interaction; HeLa A3F-eYFP + Vif (tagged APOBEC3F with the HIV-1 protein that degrades it), YFP fluorescence increase; 390,000 tested, 0.2% active; Potency, µM (highest dose often 46.1 µM), inactives show at the top dose activity, negative = active; note: potency is the fitted concentration of half-maximal effect; % of control where 0% means no effect; nearly all actives have a fitted effect of over 65% in size
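Fluorescence increase (Ex 488/Em 500-530) after overnight compound treatment at 37 deg C flags inhibition of Vif-driven A3F-eYFP loss in stable HeLa A3F-eYFP/Vif cells seeded overnight beforehand.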
MCF10A rerep: inducers of DNA re-replication in MCF 10A breast cells; MCF 10A DNA re-replication, Hoechst nuclear intensity, 48 h; Potency, µM (top dose mostly 46.1 µM), without a hit: at the highest dose activity, positive = re-replication, usual class: activators; 350,000 tested, 2.9% active; AID 624296; note: potency is the fitted concentration of half-maximal effect; % of control where 0% means no effect; nearly all actives have a fitted effect of over 50% in size
Vif-APOBEC3G blk: Vif-A3G binding inhibition. HeLa A3G-eYFP + Vif (tagged APOBEC3G with the HIV-1 protein that degrades it), YFP fluorescence, overnight. 410,000 tested, 0.076% active. Potency, µM (top dose mostly 46.1 µM), without a hit: at the top dose activity, negative = active, actives largely listed as inhibitors; note: potency is the fitted concentration of half-maximal effect; % is set by controls: 0 for no effect and ±100 for the full control effect; nearly all actives have a fitted effect of over 60% in size
Target sequence (Q9HC16 whole entry, looked up): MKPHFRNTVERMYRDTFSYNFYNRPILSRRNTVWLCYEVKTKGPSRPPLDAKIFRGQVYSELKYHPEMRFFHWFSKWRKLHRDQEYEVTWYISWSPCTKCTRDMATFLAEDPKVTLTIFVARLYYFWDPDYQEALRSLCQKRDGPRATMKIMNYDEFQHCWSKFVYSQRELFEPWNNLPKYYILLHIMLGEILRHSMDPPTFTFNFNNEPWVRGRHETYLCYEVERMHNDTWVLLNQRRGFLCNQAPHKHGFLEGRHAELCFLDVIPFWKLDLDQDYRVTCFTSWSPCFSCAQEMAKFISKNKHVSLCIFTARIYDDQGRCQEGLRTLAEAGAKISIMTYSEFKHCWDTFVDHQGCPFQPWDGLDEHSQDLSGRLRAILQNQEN
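HeLa cells stably expressing Vif and C-terminally eYFP-tagged A3G, seeded overnight at 37 deg C, then exposed to compound by pintool overnight at 37 deg C. Rise in yellow fluorescence (Ex 488/Em 500-530, Acumen) marks blocked Vif-driven A3G degradation.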
SW480 rerep: DNA re-replication induction in SW480 cells | SW480 DNA re-replication, Hoechst DNA content imaging, 48 h | Potency, µM (titrated, usually from 46.1 µM), inactives show at the top dose re-replication activation, most hits filed as activators | 340,000 tested, 1.8% active; note: potency is the fitted concentration of half-maximal effect; % of control where 0% means no effect; nearly all actives have a fitted effect of over 55% in size
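Quantitative HTS format with DMSO vehicle controls; 48 hr drug incubation at 37 C, then 40 min Hoechst staining and scanning imager measurement at 405 nm excitation.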
IL1B secr inh: inhibitors of inflammasome signaling (IL-1 beta secretion) | activity change, % at 57.5 µM | 360,000 tested, 4.7% active | THP-1 LPS/ATP IL-1B secretion, AlphaLISA, 16 h; stronger effect = lower value; in the data active = activity change below about -50%; inconclusive = mostly about -30% to -49%; note: % is set by controls: 0 for no effect and ±100 for the full control effect
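THP-1 cells pretreated 1 hr with compounds (up to 57.5 uM final), then stimulated with LPS (250 ng/mL final) plus ATP (1.25 mM final); secreted IL-1B measured by AlphaLISA after 16 hr, decreased signal indicating inhibition.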
Giardia kill: Giardia lamblia killing; Giardia lamblia trophozoite viability; activity change, % at 7.66 µM, hits read low; 340,000 tested, 0.15% active; in the data active = activity change below about -80%; inconclusive = between about -30% and that limit;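 note: parasites exposed to compound for two days anaerobically before the ATP read; % is set by controls: 0 for no effect and ±100 for the full control effect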
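Giardia trophozoites, 100 cells per well, were exposed to compounds for 48 hrs at 37 deg C under anaerobic conditions; viability was then read as ATP content by bioluminescence after 15-30 min at room temperature.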
Numbers without * were called inactive. Hits are enriched below; roughly 6.9% of the tested compounds scored in any of these assays. Unless noted, calls come from the whole dose curve; as a rule, active = well fitted curve in the direction sought with a large enough effect; inconclusive = small, poorly fitted or top-dose-only effect, or another doubt; inactive = no such curve, though single readings can be large; an effect the other way counts as inactive or inconclusive.

`O=C1NC(c2ccc(Br)cc2)Nc2ccccc21` (centres undefined) gave Vif-A3F inh -8%, MCF10A rerep 18µM*, Vif-APOBEC3G blk inconclusive, SW480 rerep inconclusive, IL1B secr inh 51 and Giardia kill 20.
Screening O=C(NCCCN=C1NS(=O)(=O)c2ccccc21)c1ccc(S(=O)(=O)N2CCCCC2)cc1 returned Vif-A3F inh -4%, MCF10A rerep 23µM*, Vif-APOBEC3G blk inconclusive, SW480 rerep inconclusive, IL1B secr inh 25 and Giardia kill -7.
For CC(C)CC(=O)Nc1ncc([N+](=O)[O-])s1 the results were Vif-A3F inh 13%, MCF10A rerep 8%, Vif-APOBEC3G blk -7%, SW480 rerep 1%, IL1B secr inh 42 and Giardia kill -93*.
For O=S1(=O)CC=C(CSC(=S)NC2CCS(=O)(=O)C2)C1 (centres undefined) the results were Vif-A3F inh -15%, MCF10A rerep inconclusive, Vif-APOBEC3G blk -13%, SW480 rerep inconclusive, IL1B secr inh -97* and Giardia kill -10.
CCOC(=O)c1c(NC(=O)Cc2cccs2)sc(C)c1C was read as Vif-A3F inh 2%, MCF10A rerep 3.7µM*, Vif-APOBEC3G blk -5%, SW480 rerep -5%, IL1B secr inh -17 and Giardia kill 3.
Screening COc1cccc(-c2nnc3n2N=C(c2cc(OC)ccc2OC)CS3)c1 returned Vif-A3F inh -1%, MCF10A rerep inconclusive, Vif-APOBEC3G blk -4%, SW480 rerep -3%, IL1B secr inh inconclusive and Giardia kill 19.
For CNC(=S)NNC(=O)c1oc2nc(-c3ccccc3)cc(C)c2c1N the results were Vif-A3F inh 7%, MCF10A rerep 2.6µM*, Vif-APOBEC3G blk 1%, SW480 rerep 6.5µM*, IL1B secr inh 3 and Giardia kill -21.
For Cc1ccc(C(=O)NC(=S)N2CCN(c3cc(C)ccc3C)CC2)cc1 the results were Vif-A3F inh 4%, MCF10A rerep inconclusive, Vif-APOBEC3G blk -9%, SW480 rerep -6%, IL1B secr inh -5 and Giardia kill -7.
O=C(/C=C/c1ccco1)Nc1nnc(-c2ccco2)s1 was read as Vif-A3F inh -16%, MCF10A rerep 5.8µM*, Vif-APOBEC3G blk -23%, SW480 rerep inconclusive, IL1B secr inh 31 and Giardia kill 3.
For CN(C)S(=O)(=O)c1cccc(C(=O)NCC(=O)NC2CCN(Cc3ccccc3)CC2)c1 the results were Vif-A3F inh -7%, MCF10A rerep inconclusive, Vif-APOBEC3G blk -2%, SW480 rerep -2%, IL1B secr inh 19 and Giardia kill 18.
For C[C@@H](/C=C/c1ccc2ccccc2c1)C1COC(=O)C[C@H]1O (some centres undefined) the results were Vif-APOBEC3G blk -1% and Giardia kill 23.
For CCN1CCc2c(sc(-n3cccc3)c2C(C)NC(=O)Nc2ccc(C(=O)OC)cc2)C1 (centres undefined) the results were Vif-A3F inh 22µM* and Vif-APOBEC3G blk inconclusive.
`COc1ccccc1Cn1c(=S)[nH]c2cc(C(=O)NCCN(C)C)ccc2c1=O` gave Vif-A3F inh 2%, MCF10A rerep 8%, Vif-APOBEC3G blk -2%, SW480 rerep inconclusive, IL1B secr inh -56* and Giardia kill -2.
Screening O=C(Nc1cccc(-c2cnc3ccccc3n2)c1)c1cccc(NC(=O)c2ccco2)c1 returned Vif-A3F inh -11%, MCF10A rerep 15µM*, Vif-APOBEC3G blk -20%, SW480 rerep 3%, IL1B secr inh 60 and Giardia kill -25.
CCc1ccccc1NC(=O)C(=O)NCCc1sc(-c2cccc(C)c2)nc1C was read as Vif-A3F inh -2% and Vif-APOBEC3G blk 2%.
For COc1cc(OC)cc(-c2nc3n(n2)C(c2ccccc2)C(C(N)=O)=C(C)N3)c1 (centres undefined) the results were Vif-A3F inh -3% and Vif-APOBEC3G blk -2%.
`COc1cc2[nH]c(=O)n(CCCCCC(=O)N3CC=C(c4ccccc4)CC3)c(=O)c2cc1OC` gave Vif-A3F inh -9%, MCF10A rerep inconclusive, Vif-APOBEC3G blk -10%, SW480 rerep -1%, IL1B secr inh -73* and Giardia kill 9.
For COc1ccc(C2(C)NC(=O)N(CC(=O)NC(C)c3ccc(CC(C)C)cc3)C2=O)cc1 (centres undefined) the results were Vif-A3F inh -5%, MCF10A rerep -11%, Vif-APOBEC3G blk 6%, SW480 rerep 5%, IL1B secr inh -21 and Giardia kill 15.
CN(C)c1ccc(CN2CCC(C(=O)NC(c3ccc(F)cc3)c3ccc4ccccc4n3)CC2)cc1 (centres undefined) was read as Vif-APOBEC3G blk 0% and IL1B secr inh -54*.
COc1ccc(C(C)=O)cc1COc1cccnc1[N+](=O)[O-] was read as Vif-A3F inh 12%, MCF10A rerep inconclusive, Vif-APOBEC3G blk inconclusive, SW480 rerep inconclusive, IL1B secr inh -2 and Giardia kill inconclusive.
`CCS(=O)(=O)N1CCN(Cc2c[nH]c3ccccc23)CC1` gave Vif-A3F inh 2%, MCF10A rerep 2%, Vif-APOBEC3G blk 0%, SW480 rerep -3%, IL1B secr inh 30 and Giardia kill 22.
`CCC12CN3CC(CC)(CN(C1)C3c1ccc([N+](=O)[O-])o1)C2=O` (centres undefined) gave Vif-A3F inh -4%, MCF10A rerep -14%, Vif-APOBEC3G blk 0%, SW480 rerep -2%, IL1B secr inh 12 and Giardia kill -86*.
Cc1ccc(Cl)c2c1NC(=O)C2(O)CC(=O)c1ccc(Br)cc1 (centres undefined) was read as Vif-A3F inh 0%, MCF10A rerep -2%, Vif-APOBEC3G blk 0%, SW480 rerep -3%, IL1B secr inh 39 and Giardia kill 1.
`COC(=O)c1ccc(CN2CCCC(CNC(=O)Cc3ccc(OC)cc3)C2)cc1` (centres undefined) gave Vif-A3F inh -12%, MCF10A rerep 6%, Vif-APOBEC3G blk -2%, SW480 rerep -4%, IL1B secr inh 17 and Giardia kill 4.
For Cc1cccc(NCc2ccc([N+](=O)[O-])s2)c1 the results were Vif-A3F inh 3%, MCF10A rerep inconclusive, Vif-APOBEC3G blk 0%, SW480 rerep -130%, IL1B secr inh -21 and Giardia kill 11.
For Cc1csc2nc(COc3ccc(NC(=O)COc4ccc(F)cc4)cc3)cc(=O)n12 the results were Vif-A3F inh -3% and Vif-APOBEC3G blk -2%.
For COc1ccc2nc(N3CCC(C)CC3)c(C#N)cc2c1 the results were Vif-A3F inh -5%, MCF10A rerep 5.8µM*, Vif-APOBEC3G blk 0%, SW480 rerep 21µM*, IL1B secr inh -2 and Giardia kill 8.

Bioassay records as filed in PubChem BioAssay.
